Measurements reported in PubChem BioAssay AID652017 (The Scripps Research Institute Molecular Screening Center, 2013).
The campaign covered roughly 370,000 compounds. About 3,800 (1%) were called active. Rule as the data show it: active = activation above about 7.8%; inactive = the rest. The full list was thinned out, with actives kept by preference.

Assay: SMARCA2 (BRM) function activators, primary screen, cell-based, luminescence, high throughput (AID 652017);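 also: 0% = vehicle wells and 100% = reference activator wells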
Conditions: MG213 cells, MMTV-luciferase reporter, dexamethasone, overnight; at 9.1 µM; stronger effect = higher value

activation, inactive:
Cc1ccc(C(=O)Nc2nc(N)n(-c3ccccc3)n2)cc1 -1.21%
Cc1cccc(C(=O)Nc2c(-c3ccc(F)cc3)nc3ncccn23)c1 -2.99%
Cc1cc(C)n(C(=O)CCNC(=O)c2ccccc2Cl)n1 0.01%
COc1ccc(Cn2cc(COC(=O)N(C)Cc3ccccc3)nn2)cc1 0.64%
C[C@@H]1CN([C@H](C)CO)C(=O)CCCn2cc(nn2)CO[C@H]1CN(C)S(=O)(=O)c1ccc(Oc2ccccc2)nc1 -2.13%
Cc1cccc(OC(C)C(=O)N2CCc3ccccc3C2)c1 (stereo not given) -2.36%
CS(=O)(=O)c1ccc(C(=O)NNC(=O)c2cccs2)cc1 -1.1%
O=C(CSc1nc2ccccc2n1Cc1ccccc1)NNC(=S)Nc1ccccc1 4.3%
Cn1c(SCC(=O)c2cccs2)nnc1-c1ccco1 2.45%
CC(=O)c1ccc(S(=O)(=O)Nc2ccc(C(=O)NCC(c3ccccc3)N(C)C)cc2)cc1 (stereo not given) 5.98%
CCOC(=O)CNc1nc2ccccc2n2c(C)nnc12 -1.96%
COc1nc(N=C(N)N)nc2c(C)cccc12 5.28%
Cc1nn(C(C)(C)C)c(OC(=O)CC(C)C)c1S(=O)(=O)c1ccccc1 -0.75%
O=C(N1CCOCC1)N1CC[C@H]2[C@H](CCCN2Cc2ccc(F)cc2)C1 -1.37%
Cc1nc2ccc(C(=O)N3CCN(C(=O)C(C)(C)C)CC3)cc2n1C1CCCC1 -3.37%
COc1ccc(-c2cc(-c3nnc(SCc4ccc([N+](=O)[O-])cc4)n3N)[nH]n2)cc1 -5.07%
Cn1c(=O)c(C(=O)Nc2ncccn2)c(O)c2ccccc21 2.91%
CSc1ccc(C#N)cc1NC(=O)c1ccc(Cl)cc1 -0.91%
O=C(Nc1nc2ccc(Cl)cc2s1)c1cc(-c2ccc(Cl)cc2)nc2ccccc12 -3.62%
COC(=O)c1cc2c(N)c(C(=O)c3ccc(Cl)cc3)sc2nc1C(OC)OC -4.26%
C/C(Cn1nnc2ccccc21)=N\OC(=O)c1cc(F)c(F)cc1Cl -0.31%
O=C(NCc1ccccc1Cl)C1CCCO1 (stereo not given) -4.52%
Cc1ccc(Cn2cc(COC(=O)N(C)Cc3ccccc3)nn2)cc1 -1.94%
COc1ccc(-n2c(COc3ccc(C)cc3)nnc2SCC(=O)Nc2ccc(Oc3ccccc3)cc2)cc1 -5.92%
Cc1cc(=O)[nH]c(SCC(=O)Nc2ccc(F)cc2F)n1 -4.89%
O=C(NC1=NCCS1)c1ccc(Cl)s1 3.86%
O=C(C1CCCO1)N(Cc1ccccc1)c1ccccc1 (stereo not given) -1.33%
CN(C)Cc1cn(-c2ccc(-c3noc4c3C(=O)N(CC(=O)N3CCOCC3)CC4)cc2)nn1 -2.05%
CCOc1ccc(N(CC(=O)Nc2c(C)n(C)n(-c3ccccc3)c2=O)S(=O)(=O)c2ccc(Cl)s2)cc1 3.83%
N/C(=N\OC(=O)CCc1ccccc1)c1ccc(Cl)cc1 5.53%
CCC(C)[C@@H](C(=O)OC)N(CCc1cn(Cc2ccccc2)nn1)S(=O)(=O)c1ccccc1Br (stereo not given in full) -5.37%
Cc1ccc(C)c(NC(=O)CCS(=O)(=O)c2ccccc2)c1 0.55%
O=C(CSc1nc2ccccc2c(=O)n1-c1ccccc1F)N1CCOCC1 -2.52%
Cc1ccc(-n2c(COc3ccccc3)nnc2SCC(=O)Nc2ccc3c(c2)OCCO3)cc1 -5.34%
COC(=O)c1ccc(/C=C/c2c(-c3ccc(OC)cc3)sc3ccccc23)cc1 3.05%
O=C(Nc1ccccn1)C1CCN(S(=O)(=O)c2ccc3c(c2)OCCO3)CC1 -2.23%
COc1ccccc1C1=CC(=O)CCC1 1.01%
Clc1ccc(Nc2ccc3ccccc3n2)cc1 5.05%
CC(C)CNc1cccc2c1S(=O)(=O)N(Cc1cn(Cc3ccc(Cl)cc3)nn1)Cc1ccccc1O2 0.35%
CCN1CCC(=NNC(=O)c2ccc(C)c([N+](=O)[O-])c2)CC1 -0.87%
O=C(C1CCN(S(=O)(=O)c2ccccc2)CC1)N1CCN(C2CCCCC2)CC1 -4.09%
CCN(CC)C(=O)CC[C@@H]1CC[C@]2(CCCN(S(=O)(=O)C3CCCCC3)C2)O1 -3.43%
Cc1ccc(CN2CCCCC(NC(=O)C3CCCCC3)C2=O)cc1 (stereo not given) -2.16%
Clc1ccc(C(Cn2ccnc2)OCc2ccsc2Cl)c(Cl)c1 (stereo not given) -7.85%
OC(CCl)CCl -4.79%
Cc1ccc(Cn2cc(CN3[C@@H](C)COc4cc(Br)ccc4S3(=O)=O)nn2)cc1 -6.23%
COc1cccc(CNC(=O)[C@H]2CCCN2C(=O)[C@H]2CCCN2C(=O)c2ccc(F)cc2)c1 -5.59%
O=S1(=O)CCC(NC(=S)SCc2ccccc2Br)C1 (stereo not given) -1.67%
Cc1cc(C)cc(NC(=O)N2CCC(N(C)CCC(C)C)CC2)c1 -3.63%
CC1CCCCC1NC(=O)CCS(=O)(=O)c1ccc2c(c1)NC(=O)CO2 (stereo not given) -2.77%
CN(C)C(=O)c1cccc(-c2cnc3c(NC=O)cc(-c4ccc(C(=O)N5CCOCC5)cc4)cn23)c1 3.31%
O=C(CSc1nc2ccccc2o1)N1CCN(c2ccc(Cl)cc2)CC1 -2.94%
CCCCCCNS(=O)(=O)c1ccccc1Br -0.14%
COc1cccc(C(=O)NNS(=O)(=O)c2ccc(F)cc2)c1 -0.53%
COc1ccc(S(=O)(=O)N(C)C)cc1NC(=O)CSc1ncccn1 1.65%
COc1ccc(-n2c(SCC(=O)Nc3ccc4cn[nH]c4c3)nnc2-c2cccnc2)cc1 6.71%
CC(C)N1CCCCC(NC(=O)c2ccc3ccccc3c2)C1=O (stereo not given) -1.33%
CN1C[C@]2(C=C3CCCCC3n3c(=O)n(-c4ccccc4)c(=O)n32)N=C1NC(=O)c1ccccc1 (stereo not given in full) -3.36%
COc1cccc(/C=C2\CC3(OC(C)=O)CCCN2C3)c1 (stereo not given) 1.54%
CCCNC(=O)Nc1ccc2c(c1)C(=O)N(C)[C@H]1CC[C@H](CC(=O)NCC3CCCCC3)O[C@@H]1CO2 -2.38%
Cc1cccc(C)c1NC(=O)c1ccc(CN2CCc3ccccc3C2)cc1 -1.14%
N#Cc1c(/N=C/N2CCCC2)oc(-c2ccccc2)c1-c1ccccc1 1.32%
CS(=O)(=O)N1CCN(C(=O)CSc2ccccc2)CC1 -2.96%
Cc1ccccc1CS(=O)(=O)Cc1ccc(C(=O)Nc2ccc(Cl)cc2)o1 -8.47%
COc1ccc(N2CCN(CCNS(=O)(=O)c3ccc(Cl)s3)CC2)cc1 0.84%
CCOC(=O)c1cnc2ccc(F)cc2c1Nc1ccc2c(c1)OCCO2 -4.81%
COc1ccccc1C(=O)NC1CCCCN(C(C)C)C1=O (stereo not given) -0.79%
O=C(OC12CCCN(C1)/C(=C/c1ccccc1)C2)c1ccco1 (stereo not given) -4.02%

activation, active:
Cc1cc(C)c2nc3nc(C)cc(C)c3c(N)c2c1 22.7%
Cc1ccc(-c2nc3ccc(Cl)cn3c2Cc2ccccc2)cc1 10.1%
C1=C(CCNc2ncnc3c2cnn3-c2ccccc2)CCCC1 10.2%
CC(=O)c1sc(NC(=O)c2ccc(C)cc2)nc1C 9.69%
Cc1ccccc1C#CC1=CC(=O)CC(C)(C)C1 9.9%
Cc1c(NC(=O)CSc2cccc3cccnc23)c(=O)n(-c2ccccc2)n1C 8.2%
Cn1c(-c2ccc(F)cc2)cc2onc(-c3ccccc3Cl)c2c1=O 9.9%
Cc1cc(C)nc(Nc2n[nH]c(-c3ccccc3N)n2)n1 8.89%
CC(=O)c1cccc(-c2cnc3c(NC=O)cc(-c4ccc(N5CCN(C)CC5)cc4)cn23)c1 16.7%
O=C(Nc1ccc(F)cc1)c1cc2c(s1)CCCC2 10.2%
CC(=O)Nc1cc(-c2ccc(N3CCN(C)CC3)cc2)cn2c(-c3ccc(F)cc3)cnc12 12.3%
CC(C)(C)C(=O)CSc1nc2ccccc2o1 8.4%
CC(=O)Oc1ccc(C(=O)Nc2nccs2)cc1 9.12%
COc1ccc(/C=N/NC(=O)c2cc(-c3cccc(C)c3)nc3ccccc23)cc1O 8.84%
Cc1nc(-c2nnc(SCC(=O)Nc3cc(C(F)(F)F)cc(C(F)(F)F)c3)n2C)cs1 8.28%
CC(C)CCNC(=O)c1ccc2c(Cl)c3c(nc2c1)CCC3 10.7%
CC(C)c1ccc(NC(=S)NC2CC3C=CC2C3)cc1 (stereo not given) 8.66%
